Experimental data published in PubChem BioAssay AID1159580 (chemical genetic matrix, 2015).
Screen size: about 5,500 compounds; about 2,000 (36%) were called active. Inconclusive results (about 18%) are left out. Cut-off read from the data, not from the text of the source: active = normalized growth mostly below about 0.91 (no sharp cut-off); inconclusive = no clear call, values can overlap the other calls; inactive = mostly above about 0.92. Some of the results follow.

Experiment: chemical genetic growth profiling, strain panel (AID 1159580);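 note: tested at 20 µM; growth read once vehicle control cultures reached saturation at 30 °C; 1 = growth at the plate median or of vehicle wells; lower values mean less growth of the strain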
Settings: S. cerevisiae deletion strains, growth OD
[1] = locus YAL040C, strain CLN3, hits give low values
[2] = locus YCL061C, strain MRC1 (second series), hits give low values
[3] = locus YDR363W, strain ESC2, hits give low values
[4] = locus YER002W, strain NOP16, hits give low values
[5] = locus YGR229C, strain SMI1, hits give low values
[6] = locus YJR075W, strain HOC1, hits give low values
[7] = locus YMR307W, strain GAS1, hits give low values
[8] = locus YNL153C, strain GIM3, hits give low values
[9] = locus YNL175C, strain NOP13, hits give low values
[10] = locus YNL197C, strain WHI3, hits give low values
[11] = locus YNL224C, strain SQS1, hits give low values
[12] = locus YNL322C, strain KRE1, hits give low values
[13] = locus YOR083W, strain WHI5 (second series), hits give low values
[14] = locus YPL055C, strain LGE1, hits give low values

Measured: normalized growth

CN(C)S(=O)(=O)c1ccc2c(c1)/C(=C/c1cc3c([nH]1)CCCC3)C(=O)N2
inactive: [1] 1.07 | [2] 0.995 | [3] 0.983 | [4] 0.983 | [5] 0.972 | [6] 1.01 | [7] 0.996 | locus YNL128W, strain TEP1, hits give low values 0.982 | [8] 0.977 | [9] 0.976 | [10] 0.995 | [11] 0.983 | [12] 0.983 | [13] 1 | [14] 0.985

CN1CCN(CC/C=C2/c3ccccc3Sc3ccc(S(=O)(=O)N(C)C)cc32)CC1
inactive: [1] 0.997 | [2] 1 | [3] 0.983 | [4] 1.03 | [5] 0.99 | [6] 0.993 | [7] 0.999 | [8] 1.02 | [9] 1.03 | [10] 1.02 | [11] 1.04 | [12] 0.967 | [13] 1.05 | [14] 0.989
